# PubChem BioAssay (NCI)
# Compounds without any hit were thinned out: in the full panel of roughly 79,000, 15% have a hit. Unmarked numbers belong to inactive results. Activity calls are given as the source filed them. No stated cut-off is given here; in the data, active means growth inhibition above about 70%; inactive means the rest.
# Experiments:
# [1] = NCI Yeast Anticancer Drug Screen. Data for the rad52 strain (AID 147);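 further: 0% = growth of vehicle-treated control cultures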; settings: S. cerevisiae rad52 mutant growth inhibition, active compounds read high
# How it was run: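 Inhibition of yeast growth, referenced to vehicle controls, was the measured output for a strain with defective DNA damage repair.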
# [2] = NCI Yeast Anticancer Drug Screen. Data for the wt1 strain (AID 149);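 further: 0% = growth of vehicle-treated wt1 cultures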; settings: S. cerevisiae wt1 strain (SPY 50644) growth inhibition, active compounds read high
# How it was run: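 Yeast wt1 strain exposed to compounds; growth inhibition measured relative to vehicle-treated controls.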
# [3] = NCI Yeast Anticancer Drug Screen. Data for the rad50EPP+ strain (AID 151);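 further: 0% = growth of vehicle-treated control cultures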; settings: S. cerevisiae rad50 mutant strain, active compounds read high
# How it was run: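 Genetically defined yeast (rad50EPP+, DNA damage repair alteration) is grown with compound, and inhibition of growth is expressed relative to vehicle-treated controls.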
# [4] = NCI Yeast Anticancer Drug Screen. Data for the mgt1 strain (AID 153); settings: S. cerevisiae mgt1 mutant growth inhibition, active compounds read high
# How it was run: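 In the mgt1 strain, test compounds were added and growth inhibition was determined relative to vehicle-treated controls.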
# [5] = NCI Yeast Anticancer Drug Screen. Data for the rad50 strain (AID 155);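 further: 0% = growth of vehicle-only cultures of the same strain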; settings: S. cerevisiae rad50 strain growth inhibition, active compounds read high
# How it was run: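 Yeast carrying a defined DNA repair defect were exposed to test compounds, and growth was compared with vehicle-treated controls to give percent inhibition.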
# [6] = NCI Yeast Anticancer Drug Screen. Data for the mec2-1 strain (AID 157); settings: S. cerevisiae mec2-1 strain, active compounds read high
# How it was run: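 Each compound was tested on mec2-1 yeast, a strain altered in DNA damage repair or cell cycle control. Growth inhibition is reported relative to vehicle.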
# [7] = NCI Yeast Anticancer Drug Screen. Data for the rad14 strain (AID 159);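 further: 0% = growth of vehicle-treated control cultures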; settings: S. cerevisiae rad14 strain growth inhibition, active compounds read high
# How it was run: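 Yeast cells carrying a defined DNA-repair defect were exposed to compounds, and growth inhibition was calculated relative to vehicle-treated control cultures.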
# [8] = NCI Yeast Anticancer Drug Screen. Data for the sgs1 mgt1 strain (AID 161);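 further: 0% = growth of cultures given vehicle only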; settings: S. cerevisiae sgs1 mgt1 strain, active compounds read high
# How it was run: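 Inhibition of yeast growth, normalised to vehicle-treated controls, is reported for a strain bearing genetic alterations in DNA damage repair.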
# [9] = NCI Yeast Anticancer Drug Screen. Data for the CLN2oe strain (AID 163);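 further: 0% = growth of vehicle-only control cultures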; settings: S. cerevisiae CLN2oe strain, active compounds read high
# How it was run: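 First, the altered yeast strain was treated with each compound; second, its growth was measured; finally, inhibition was derived by comparison with vehicle controls.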
# [10] = NCI Yeast Anticancer Drug Screen. Data for the cln2 rad14 strain (AID 165);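 further: 0% = growth equal to vehicle treated cultures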; settings: S. cerevisiae cln2 rad14 strain, active compounds read high
# How it was run: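 Test compounds were added to cln2 rad14 yeast cultures; inhibition of growth was then determined by comparison with vehicle treatment.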
# [11] = NCI Yeast Anticancer Drug Screen. Data for the bub3 strain (AID 167); settings: S. cerevisiae bub3 mutant strain, active compounds read high
# How it was run: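 Compounds were applied to a genetically altered yeast strain carrying a cell-cycle control defect. Growth inhibition was scored against vehicle-treated controls.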
# [12] = NCI Yeast Anticancer Drug Screen. Data for the wt2 strain (AID 169);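 further: 0% = growth of vehicle-treated yeast cultures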; settings: S. cerevisiae wt2 strain growth inhibition, active compounds read high
# How it was run: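 The panel's yeast strains carry defined changes in DNA repair or cell cycle genes. Each strain is grown with compound, and growth loss is scored relative to vehicle.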
# [13] = NCI Yeast Anticancer Drug Screen. Data for the mlh1 strain (AID 171);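 further: 0% = growth of vehicle-treated control cultures of the same strain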; settings: S. cerevisiae mlh1 strain growth inhibition, active compounds read high
# How it was run: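 Inhibition values reflect reduced yeast growth in the presence of compound, referenced to vehicle controls, using a strain chosen for its alteration in DNA repair or cell cycle control.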
# [14] = NCI Yeast Anticancer Drug Screen. Data for the mlh1 rad18 strain (AID 175); settings: S. cerevisiae mlh1 rad18 strain growth inhibition, active compounds read high
# How it was run: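 Inhibition values reflect reduced growth of mutant yeast versus vehicle-treated controls following compound exposure; the mutations affect DNA damage repair.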
# [15] = NCI Yeast Anticancer Drug Screen. Data for the rad18 strain (AID 177); settings: S. cerevisiae rad18 mutant growth inhibition, active compounds read high
# How it was run: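 Steps: expose repair-mutant yeast to compound; measure growth; express as inhibition relative to vehicle control.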
# [16] = at 5.0 µM (retest, dose inferred, filed as 0.5)
# [17] = at 50.0 µM (retest, dose inferred, filed as 5.0)
smiles,measurement,setting,value
COC(=O)C1C2c3ccccc3C(c3ccccc32)C1C(=O)OC (stereo not drawn),growth inhibition,[1]; at 1.2 µM,3%
same,growth inhibition,[1]; at 3.7 µM,10%
same,growth inhibition,[1]; at 11.0 µM,9%
same,growth inhibition,[1]; at 33.0 µM,10%
same,growth inhibition,[1]; at 100.0 µM,10%
same,growth inhibition,[2]; at 1.2 µM,7%
same,growth inhibition,[2]; at 3.7 µM,5%
same,growth inhibition,[2]; at 11.0 µM,5%
same,growth inhibition,[2]; at 33.0 µM,8%
same,growth inhibition,[2]; at 100.0 µM,7%
same,growth inhibition,[3]; at 1.2 µM,4%
same,growth inhibition,[3]; at 3.7 µM,5%
same,growth inhibition,[3]; at 11.0 µM,4%
same,growth inhibition,[3]; at 33.0 µM,7%
same,growth inhibition,[3]; at 100.0 µM,10%
same,growth inhibition,[4]; at 1.2 µM,-2%
same,growth inhibition,[4]; at 3.7 µM,-1%
same,growth inhibition,[4]; at 11.0 µM,-2%
same,growth inhibition,[4]; at 33.0 µM,2%
same,growth inhibition,[4]; at 100.0 µM,11%
same,growth inhibition,[5]; at 1.2 µM,4%
same,growth inhibition,[5]; at 3.7 µM,1%
same,growth inhibition,[5]; [16],6%
same,growth inhibition,[5]; at 11.0 µM,3%
same,growth inhibition,[5]; at 33.0 µM,7%
same,growth inhibition,[5]; [17],47%
same,growth inhibition,[5]; at 50.0 µM,14.8%
same,growth inhibition,[5]; at 100.0 µM,7%
same,growth inhibition,[6]; at 1.2 µM,-2%
same,growth inhibition,[6]; at 3.7 µM,-3%
same,growth inhibition,[6]; [16],-3%
same,growth inhibition,[6]; at 11.0 µM,-1%
same,growth inhibition,[6]; at 33.0 µM,0%
same,growth inhibition,[6]; [17],15%
same,growth inhibition,[6]; at 50.0 µM,41.5%
same,growth inhibition,[6]; at 100.0 µM,9%
same,growth inhibition,[7]; at 1.2 µM,2%
same,growth inhibition,[7]; at 3.7 µM,2%
same,growth inhibition,[7]; at 11.0 µM,0%
same,growth inhibition,[7]; at 33.0 µM,8%
same,growth inhibition,[7]; at 100.0 µM,13%
same,growth inhibition,[8]; [16],5%
same,growth inhibition,[8]; [17],70% (active)
same,growth inhibition,[8]; at 50.0 µM,72.5% (active)
same,growth inhibition,[9]; at 1.2 µM,2%
same,growth inhibition,[9]; at 3.7 µM,-1%
same,growth inhibition,[9]; at 11.0 µM,0%
same,growth inhibition,[9]; at 33.0 µM,7%
same,growth inhibition,[9]; at 100.0 µM,17%
same,growth inhibition,[10]; [16],-3%
same,growth inhibition,[10]; [17],28%
same,growth inhibition,[10]; at 50.0 µM,8.85%
same,growth inhibition,[11]; at 1.2 µM,-1%
same,growth inhibition,[11]; at 3.7 µM,-2%
same,growth inhibition,[11]; [16],19%
same,growth inhibition,[11]; at 11.0 µM,-4%
same,growth inhibition,[11]; at 33.0 µM,1%
same,growth inhibition,[11]; [17],27%
same,growth inhibition,[11]; at 50.0 µM,14.4%
same,growth inhibition,[11]; at 100.0 µM,2%
same,growth inhibition,[12]; at 1.2 µM,-2%
same,growth inhibition,[12]; at 3.7 µM,-6%
same,growth inhibition,[12]; at 11.0 µM,-1%
same,growth inhibition,[12]; at 33.0 µM,5%
same,growth inhibition,[12]; at 100.0 µM,-1%
same,growth inhibition,[13]; at 1.2 µM,-2%
same,growth inhibition,[13]; at 3.7 µM,-2%
same,growth inhibition,[13]; at 11.0 µM,-3%
same,growth inhibition,[13]; at 33.0 µM,1%
same,growth inhibition,[13]; at 100.0 µM,11%
same,growth inhibition,[14]; [16],17%
same,growth inhibition,[14]; [17],69%
same,growth inhibition,[14]; at 50.0 µM,17.1%
same,growth inhibition,[15]; at 1.2 µM,0%
same,growth inhibition,[15]; at 3.7 µM,2%
same,growth inhibition,[15]; at 11.0 µM,4%
same,growth inhibition,[15]; at 33.0 µM,7%
same,growth inhibition,[15]; at 100.0 µM,8%
CCNC(=O)OCC1C2=C(C(=O)C(C)=C(N)C2=O)N2CC3C(N3C)C12OC (stereo not drawn),growth inhibition,[1]; at 1.2 µM,4%
same,growth inhibition,[1]; at 3.7 µM,25%
same,growth inhibition,[1]; at 11.0 µM,25%
same,growth inhibition,[1]; at 33.0 µM,63%
same,growth inhibition,[1]; at 100.0 µM,81% (active)
same,growth inhibition,[2]; at 1.2 µM,-19%
same,growth inhibition,[2]; at 3.7 µM,-16%
same,growth inhibition,[2]; at 11.0 µM,-4%
same,growth inhibition,[2]; at 33.0 µM,23%
same,growth inhibition,[2]; at 100.0 µM,67%
same,growth inhibition,[3]; at 1.2 µM,6%
same,growth inhibition,[3]; at 3.7 µM,-12%
same,growth inhibition,[3]; at 11.0 µM,-6%
same,growth inhibition,[3]; at 33.0 µM,13%
same,growth inhibition,[3]; at 100.0 µM,41%
same,growth inhibition,[4]; at 1.2 µM,2%
same,growth inhibition,[4]; at 3.7 µM,2%
same,growth inhibition,[4]; at 11.0 µM,21%
same,growth inhibition,[4]; at 33.0 µM,37%
same,growth inhibition,[4]; at 100.0 µM,74% (active)
same,growth inhibition,[5]; at 1.2 µM,14%
same,growth inhibition,[5]; at 3.7 µM,15%
same,growth inhibition,[5]; [16],34%
same,growth inhibition,[5]; at 11.0 µM,19%
same,growth inhibition,[5]; at 33.0 µM,57%
same,growth inhibition,[5]; [17],70% (active)
same,growth inhibition,[5]; at 50.0 µM,58%
same,growth inhibition,[5]; at 100.0 µM,78% (active)
same,growth inhibition,[6]; at 1.2 µM,9%
same,growth inhibition,[6]; at 3.7 µM,13%
same,growth inhibition,[6]; [16],23%
same,growth inhibition,[6]; at 11.0 µM,18%
same,growth inhibition,[6]; at 33.0 µM,58%
same,growth inhibition,[6]; [17],71% (active)
same,growth inhibition,[6]; at 50.0 µM,63.6%
same,growth inhibition,[6]; at 100.0 µM,87% (active)
same,growth inhibition,[7]; at 1.2 µM,-9%
same,growth inhibition,[7]; at 3.7 µM,-5%
same,growth inhibition,[7]; at 11.0 µM,8%
same,growth inhibition,[7]; at 33.0 µM,45%
same,growth inhibition,[7]; at 100.0 µM,78% (active)
same,growth inhibition,[8]; [16],23%
same,growth inhibition,[8]; [17],68%
same,growth inhibition,[8]; at 50.0 µM,47.6%
same,growth inhibition,[9]; at 1.2 µM,4%
same,growth inhibition,[9]; at 3.7 µM,4%
same,growth inhibition,[9]; at 11.0 µM,19%
same,growth inhibition,[9]; at 33.0 µM,41%
same,growth inhibition,[9]; at 100.0 µM,80% (active)
same,growth inhibition,[10]; [16],14%
same,growth inhibition,[10]; [17],50%
same,growth inhibition,[10]; at 50.0 µM,44.7%
same,growth inhibition,[12]; at 1.2 µM,-37%
same,growth inhibition,[12]; at 3.7 µM,-32%
same,growth inhibition,[12]; at 11.0 µM,-28%
same,growth inhibition,[12]; at 33.0 µM,6%
same,growth inhibition,[12]; at 100.0 µM,34%
same,growth inhibition,[13]; at 1.2 µM,15%
same,growth inhibition,[13]; at 3.7 µM,18%
same,growth inhibition,[13]; at 11.0 µM,32%
